Compounds with a hit are over-represented: about 1.9% of the library has one in this group of screens.
GALR2 ag: GALR2 (human) receptor agonism; O43603; GALR2-expressing cells, agonist activation read-out; activation, % (concentration not given with the values); hit rate 0.48% among 140,000; in the data active = activation above about 5%, passing the limit was not always enough;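 note: 0% = vehicle buffer wells and 100% = reference agonist at full effect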
S1P2 ag: S1P2 (human) receptor agonism; O95136; S1P2-expressing cell line, agonist reporter read-out; activation, % at 4.5 µM; hit rate 0.46% among 97,000; AID 729; in the data active = activation above about 16%;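 note: 0% = vehicle low control and 100% = maximal reference agonist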
FAK inh: inhibitors of human focal adhesion kinase; AID 727; hit rate 0.84% among 97,000; biochemical FAK kinase activity assay; inhibition, %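 (tested at 7 µM)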; Q05397; in the data active = inhibition above about 19%;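 note: 0% = DMSO and 100% = reference compound high control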
S1P2 blocker: antagonists of human S1P2 receptor; cell-based S1P2 antagonist assay, inhibition at 5 uM; inhibition, % at 5 µM; hit rate 0.21% among 97,000; AID 736; in the data active = inhibition above about 45%;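 note: CRE beta-lactamase reporter cells expressing human S1P2 stimulated with S1P; 0% = agonist at EC80 alone and 100% = agonist plus reference antagonist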
GALR2 antag: antagonists of human galanin receptor 2 (GALR2) | GALR2-expressing cells, antagonist mode | inhibition, % at 4 µM | hit rate 0.39% among 140,000; in the data active = inhibition above about 27%;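 note: cells stimulated with galanin 1-16 at roughly its EC80; 0% = agonist challenge control and 100% = basal control without agonist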
sdo1 growth: restores growth of sdo1-depleted yeast | AID 817 | hit rate 0.21% among 140,000 | z-score at 10 µM | S. cerevisiae sdo1-depleted JHY4D growth rescue, OD600 30 h; hits give high values; pdr5 snq2 efflux-pump mutant strain;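 active = z-score above 3 at both the 24 hr and the 30 hr optical density reads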;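 note: z-score against mean and SD of all compound wells on the same plate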
Numbers without * were called inactive; . = no result given.

SMILES	GALR2 ag	S1P2 ag	FAK inh	S1P2 blocker	GALR2 antag	sdo1 growth
COc1ccc(C2C=C(c3cccs3)Nc3nc(CCCO)nn32)cc1 (stereo not given)	-2	-14	-10	37	30*	0.89
CCn1c2ccc(OC)cc2c2nc3ccccc3nc21	-1	34*	0	-33	-1	-1.1
CN(CC(=O)NCCc1ccc(Cl)cc1)S(=O)(=O)c1ccc2c(c1)c(=O)n(C)c(=O)n2C	-2	-7	1	19	2	-0.72
CCOC(=O)c1cc2c(=O)n3ccccc3nc2n(CC(C)C)c1=NC(=O)c1ccco1	4	14	3	-58	0	-1.1
OC(CN1CCN(c2cccc(C(F)(F)F)c2)CC1)c1c[nH]c2ccccc12 (stereo not given)	0	-3	-3	-10	-2	-0.82
COc1ccc(S(=O)(=O)NCc2ccccn2)c(Cl)c1Cl	-2	-6	-1	1	5	-0.42
O=C1c2ccccc2C(=O)c2c1cccc2N1CCOCC1	0	22*	5	-22	-14	-0.26
Cc1cccn2c(=O)c3cc(C(=O)NCCN4CCOCC4)c(=N)n(CCc4ccccc4)c3nc12	7.9*	39*	2	-32	-29	0.95
COc1ccc(C2C3=C(CC(C)(C)CC3=O)Oc3ncn(CCCn4ccnc4)c(=N)c32)cc1 (stereo not given)	-2	-6	-3	-25	3	-0.68
COc1ccc(-n2c(NC(=O)c3ccc(Br)o3)c(C#N)c3nc4ccccc4nc32)cc1	5.4*	12	1	-15	-1	0.26
CCOC(=O)c1ccccc1NC(=O)CSc1nc2ccccc2n1CC(=O)N1CCCC1	0	32*	5	-61	0	-0.92
O=C(NCc1ccc2c(c1)OCO2)c1cc2ccccc2o1	-2	-2	4	-2	12	-0.64
O=C(Nc1ccc(N=Nc2ccccc2)c(NC(=O)C2CCCO2)c1)C1CCCO1 (stereo not given)	-1	.	.	.	0	-1.8
Nc1c(C(=O)NCCN2CCOCC2)c2nc3ccccc3nc2n1CCc1ccccc1F	5.3*	45*	-6	-38	-19	-1.9
CCOC(=O)c1cc2c(=O)n3ccccc3nc2n(Cc2ccccc2)c1=N	-1	3	9	-13	-2	-0.25
CCOc1ccc(C2NC(=O)C(C#N)=C(S)N2c2ccc(OC)cc2)cc1OC (stereo not given)	-1	-6	7	16	2	1.5
O=C(CCn1c(=S)[nH]c2cc3c(cc2c1=O)OCO3)N1CCN(C2CCCCC2)CC1	-3	-3	-3	-7	16	.
CCOCCSc1nc2c(c(-c3cccs3)c1C#N)CC/C2=C/c1cccs1	5.1*	.	.	.	-3	-0.2
CCCCN1C(=O)Nc2ccccc2S1=O (stereo not given)	-2	.	.	.	1	1.7
Cc1nn(C)c(C)c1CN(C)S(=O)(=O)c1ccc(F)cc1	-1	-6	-2	7	3	0.61
COc1ccc(/C=N/n2cnnc2SCCO)cc1OC	0	19*	-2	-29	-21	0.07
O=C(CSc1n[nH]c(-c2ccco2)n1)Nc1sc2c(c1C(=O)Nc1ccccc1)CCCC2	-1	-3	0	-15	-3	-1.1
CCCCN1C2=C(C(=O)CC(C)(C)C2)C(c2ccccc2)C2=C1c1ccccc1C2=O (stereo not given)	0	-5	4	1	-4	-0.48
CC(C)CN1C(=S)SC(C)(C)C1n1oc(=O)n(-c2ccc(Cl)cc2)c1=O (stereo not given)	-2	-2	1	-19	-13	-0.38
COCCn1nnnc1CN1CCN2CCCC2C1 (stereo not given)	-1	43*	-3	10	-4	0.33
SMILES	GALR2 ag	S1P2 ag	FAK inh	S1P2 blocker	GALR2 antag	sdo1 growth
COc1ccc(Br)cc1C(=O)Nc1cccc(-c2nnc(-c3ccco3)o2)c1	1	-5	66*	-1	-2	.
Cc1ccc(-n2nc3c([n+]2[O-])CCc2c-3no[n+]2[O-])cc1	-3	.	.	.	49*	0.53
[O-][n+]1onc2c1CCc1c-2nn(-c2ccccc2Cl)[n+]1[O-]	-3	-9	2	24	42*	0.19
C=CCNC(=O)/C(C#N)=C\c1cc(Cl)c(OCC)c(OC)c1	0	.	.	.	-4	-1.6
CCOc1ccc(/C=N/N2C(=O)C(CC(=O)Nc3ccc(F)cc3F)SC2=NC)cc1OC (stereo not given)	6.0*	.	.	.	6	-1.2
O=C(O)C1CC=CCC1C(=O)N1CCN(c2nc(-c3ccccc3)c3ccccc3n2)CC1 (stereo not given)	9	21*	-2	-16	23	0.58
C=CCNC(=O)C(=O)N/N=C/c1ccco1	0	.	.	.	-23	0.88
O=S(NC1CCCCC1)C12CC3CC(CC(C3)C1)C2 (stereo not given)	-3	.	.	.	-1	0.33

Screening results: PubChem, several laboratories
